Compound activity: PubChem BioAssay, National Center for Advancing Translational Sciences (NCATS)
Sampled rows, rich in hits. Any-hit rate of the full collection: about 10%.
3T3 cytotox – Cytotoxic Profiling in NIH 3T3 Cell Line of Diverse Libraries Using Quantitative High-Throughput Screening. NIH 3T3 viability, CellTiter-Glo ATP luminescence, 48-72 h. Potency, µM (highest dose often 96.7 µM), without a hit: at the top dose activity change, negative = cytotoxicity, actives largely listed as inhibitors. hit rate 4.3% among 94,000; further: on the % scale 0 is the no-effect control and ±100 the full control effect; nearly all actives have a fitted effect of over 55% in size
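ATP-dependent luminescence (CellTiter-Glo) served as the viability signal for NIH 3T3 cells treated with compound for 48 or 72 hr at 37 °C.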
NPR1 antag – Natriuretic polypeptide receptor (hNpr1) antagonism - Primary qHTS | hit rate 1.6% among 76,000 | Atrial natriuretic peptide receptor 1 (Homo sapiens), P16066 | Potency, µM (series often up to 46.3 µM), for inactives: at the highest dose activity change, negative = inhibition, usual class: inhibitors | HEK293 hNpr1 GloSensor cGMP, ANP-stimulated luminescence; calls by dose curve; further: on the % scale 0 is the no-effect control and ±100 the full control effect; nearly all actives have a fitted effect of over 60% in size
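Compound pre-incubated 30 min at room temperature on GloSensor-loaded HEK293 cells stably carrying hNpr1 and the pGS-40F cGMP biosensor. Stimulation uses hNppA at 0.1 nM final; luminescence is taken at baseline and 20 min post-agonist.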
GPT2 inhibitor – Primary qHTS assay for inhibitors of Glutamate pyruvate transaminase 2 (GPT2); Potency, µM (highest dose often 57.7 µM), without a hit: at the highest dose activity change, negative = inhibition, actives largely listed as inhibitors; Recombinant GPT2, coupled pyruvate oxidase/HRP Amplex Red fluorescence; hit rate 0.25% among 100,000; further: on the % scale 0 is the no-effect control and ±100 the full control effect; nearly all actives have a fitted effect of over 60% in size
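Inhibition is scored from Amplex Red fluorescence generated when pyruvate oxidase and HRP act on pyruvate released by GPT2. Reactions contain 10ng/uL enzyme, 250uM a-KG and 2mM L-alanine and run 30 min at room temperature.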
HEK cytotox – Cytotoxic Profiling in HEK 293 Cell Line of Diverse Libraries Using Quantitative High-Throughput Screening; Potency, µM (highest dose often 115 µM), for the others: at the top dose activity change, negative = cytotoxicity, usual class: inhibitors; AID 1345083, 2018; HEK 293 viability, ATP luminescence (CellTiter-Glo), 48-72 h; hit rate 6.6% among 94,000; further: on the % scale 0 is the no-effect control and ±100 the full control effect; nearly all actives have a fitted effect of over 60% in size
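Luminescence from cellular ATP, measured with CellTiter-Glo, indicates HEK 293 viability. Cells plated at 250 cells/well are treated with compound for 48 or 72 hr at 37 degree Celsius before reagent addition.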
FLuc inh-1 – Firefly luciferase inhibition profiling of diverse chemical library using quantitative high-throughput screening. Potency, µM (titrated, usually from 115 µM), usual class: inhibitors. purified P. pyralis luciferase, luminescence, biochemical. AID 1347043, 2019. hit rate 2.5% among 76,000; further: on the % scale 0 is the no-effect control and ±100 the full control effect; nearly all actives have a fitted effect of over 65% in size
Target sequence (P08659 whole entry, looked up): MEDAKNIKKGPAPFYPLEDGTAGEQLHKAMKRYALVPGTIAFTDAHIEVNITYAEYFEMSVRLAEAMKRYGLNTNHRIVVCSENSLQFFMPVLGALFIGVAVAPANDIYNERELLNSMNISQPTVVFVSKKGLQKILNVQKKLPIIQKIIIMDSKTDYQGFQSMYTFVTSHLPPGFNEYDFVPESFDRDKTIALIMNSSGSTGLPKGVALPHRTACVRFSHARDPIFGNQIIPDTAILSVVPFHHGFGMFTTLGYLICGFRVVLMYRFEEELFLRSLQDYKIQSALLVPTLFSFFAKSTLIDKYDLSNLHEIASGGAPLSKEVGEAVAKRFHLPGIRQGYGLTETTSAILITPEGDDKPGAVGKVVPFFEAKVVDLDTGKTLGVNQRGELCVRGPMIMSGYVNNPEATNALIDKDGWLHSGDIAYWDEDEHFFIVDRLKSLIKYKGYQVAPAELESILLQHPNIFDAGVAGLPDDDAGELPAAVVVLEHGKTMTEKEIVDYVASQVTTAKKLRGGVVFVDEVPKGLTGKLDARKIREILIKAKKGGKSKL
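Cell-free enzyme assay, 10nM P. pyralis luciferase, luciferin and ATP each at 10uM. Inhibition profiled over a 6-point titration, read as luminescence.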
FLuc SDR -ATP – Firefly luciferase (FLuc-C-HiBiT) SDR gain of signal screen - without ATP; shares compounds with FLuc inh-1; Purified FLuc-C-HiBiT, Nano-Glo HiBiT luminescence, no ATP; Potency, µM (titrated, usually from 32.7 µM), inactives show at the highest dose activation (signal gain), usual class: activators; hit rate 7.8% among 1,300; AID 1963318, 2024; further: nearly all actives have a fitted effect of over 55% in size
FLuc SDR ATP – Firefly luciferase (FLuc-C-HiBiT) SDR gain of signal screen - plus ATP; shares compounds with FLuc inh-1; purified FLuc-C-HiBiT + ATP, HiBiT complementation luminescence; Potency, µM (doses to about 32.7 µM), inactives show top-dose activation (gain of signal), hits mostly activators; hit rate 8.7% among 1,300; AID 1963319, 2024;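 further: signal reports ligand binding via conformational change of the enzyme rather than luciferase catalysis; % of control where 0% means no effect; nearly all actives have a fitted effect of over 55% in size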
FLuc inh-2 – Firefly luciferase (FLuc-C-HiBiT) enzymatic inhibition screen - Functional assay. shares compounds with FLuc inh-1. purified FLuc-C-HiBiT enzyme, luciferin luminescence. Potency, µM (series often up to 32.7 µM), for the others: at the top dose activity change, negative = inhibition, actives largely listed as inhibitors. hit rate 42% among 1,300; further: on the % scale 0 is the no-effect control and ±100 the full control effect; nearly all actives have a fitted effect of over 70% in size
* marks the source's active call; other numbers are inactive results; i = inactive; ? = inconclusive; / = no result given; [ ] = dose if it differs, or a comment. Unless noted, the call rests on the fitted dose curve; in most records, active means well fitted curve in the direction sought with a large enough effect; inconclusive means small, poorly fitted or top-dose-only effect, or another doubt; inactive means no such curve, though single readings can be large; an effect the other way counts as inactive or inconclusive. Potency means the concentration at half of the fitted maximal effect.

SMILES	3T3 cytotox	NPR1 antag	GPT2 inhibitor	HEK cytotox	FLuc inh-1	FLuc SDR -ATP	FLuc SDR ATP	FLuc inh-2
CC(C)Oc1ccc(C(=O)Nc2nnc3n2CCS3)cc1	/	/	/	/	/	28%	?	?
COc1ccc(-c2noc([C@@H]3C[C@@H](O)CN3Cc3cccs3)n2)cc1	-36%[174 µM]	-14%[70.6 µM]	0%[88.5 µM]	-22%[172 µM]	14µM*	10%[49.3 µM]	9%[49.3 µM]	?
O=C1CC2(CCN(C(=O)C3CCCN3C(=O)Cc3ccc(F)cc3)CC2)Oc2ccccc2N1 (stereo not given)	-19%	/	-15%	-22%	/	/	/	/
Cc1ccc(C(=O)N2CCC(Oc3ccc(C(=O)N4CCOCC4)cn3)CC2)cc1	?	0%	i	-35%	i	/	/	/
O=C(NCc1ccccc1)c1ccc2nnc(-c3ccoc3)n2c1	?	/	2%[88.5 µM]	-8%[172 µM]	/	/	/	/
O=C(NCC12CCC=C1N(CC1CC1)C(=O)CC2)c1nccc2ccccc12 (stereo not given)	-15%	-15%	i	?	i	/	/	/
O=C(NCc1cccc(F)c1)C1CCN(C(=O)c2ccc(-c3cncnc3)cc2)CC1	?	/	1%	-17%	/	/	/	/
CN(C)[S+](=O)([O-])c1ccc2c(c1)OCCN(Cc1ccc(F)cc1)C2	?	-20%[70.6 µM]	4%[88.5 µM]	?	i	/	/	/
O=C(c1ccccc1Cl)N1CCC(C(=O)N2CCC(c3nc4ncccc4[nH]3)CC2)C1 (stereo not given)	-24%	/	i	-1%	/	/	/	/
O=C(COC(=O)c1cc(-c2cccs2)nc2ccccc12)c1ccc(Br)cc1	/	/	/	/	/	14%	8%	-18%
O=C(O)c1ccc(-c2noc(-c3cccc(C(F)(F)F)c3)n2)cc1	/	/	/	/	/	12%	20%	?
CCC(=O)NCCC1CCN(C(=O)Nc2ccc(C)cc2)CC1	i	-1%	4%	12%	13µM*	?	?	?
COc1cccc(CNc2nc3ccccc3c3nc(-c4cccc(C)c4)nn23)c1	/	/	/	/	/	19%	13%	?
CC(C)CCN1CCC(N2CCN(S(=O)(=O)c3ccc(F)c(F)c3)CC2)C1=O (stereo not given)	-28%	-10%	-9%	-24%	i	/	/	/
N#Cc1c(-n2ncnc2-c2ccc(Br)cc2)sc2c1CCCCC2	/	/	/	/	/	23%	21%	9.9µM*
CNC(=O)[C@@H]1CN(S(=O)(=O)C(C)C)C[C@H]1c1n[nH]c(C)n1	2%	2%	i	-2%	i	/	/	/
CCc1ccc(-c2nc(CSCC(=O)NCc3ccc(C)cc3)c(C)o2)cc1	/	/	/	/	/	19%	12%	?
Cc1ccc([S+](=O)([O-])N2CCC(N3C(=O)c4c(c(C)nn4-c4ccccc4)C3C(C)C)C2)cc1 (stereo not given)	-27%	/	/	?	/	/	/	/
COc1ccc(-c2nc3ccccc3s2)cc1NC(=O)c1ccc(C#N)cc1F	/	/	/	/	/	13%	9%	-1%
C=CCOC(=O)C1=C(C)N=C2SC=C(CC(=O)NCC(C)C)N2C1c1ccccc1Cl (stereo not given)	-15%	?	i	?	i	/	/	/
Cc1ccc(/C=C/c2nc3ccccc3[nH]2)cc1	/	/	/	/	/	0.39µM*	0.56µM*	0.044µM*
COCC(=O)N1CCN(c2nccc(Nc3ccc(OC)cc3)n2)CC1	?	/	i	?	/	/	/	/
